According to PubChem BioAssay AID1345083 (National Center for Advancing Translational Sciences (NCATS), 2018):
Screen size: about 94,000 compounds; about 6,200 (6.6%) were called active. Not shown: some 31% with an inconclusive outcome. This is one part of a sample in which actives are shown more often than they occur. A number with no mark means an inactive call. Calls follow the shape of the dose curve; as a rule, active = well fitted inhibition curve with a large enough effect; inconclusive = small, poorly fitted or top-dose-only effect; inactive = flat fitted curve, though single readings scatter.

Assay: Cytotoxic Profiling in HEK 293 Cell Line of Diverse Libraries Using Quantitative High-Throughput Screening; also: nearly all actives have a fitted effect of over 60% in size
Details: HEK 293 viability, ATP luminescence (CellTiter-Glo), 48-72 h; series mostly up to 115 µM; activity change, negative = cytotoxicity: at the top concentration
Method in brief: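 Viability of HEK 293 cells, plated at 250 cells/well, was judged by cellular ATP after compound treatment for 48 or 72 hr. Luminescence was imaged 10 min after CellTiter-Glo addition at room temperature.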
% is scaled to controls: 0 for no effect and ±100 for the full control effect; potency is read from the fitted curve at half-maximal effect.

| SMILES | activity change, negative = cytotoxicity | Potency | outcome |
| --- | --- | --- | --- |
| CN(C)C[C@@H]1CN(c2ncccn2)C[C@H]1NC(=O)c1cc(Cl)ccc1F | 2.99% |  |  |
| CC(C)Oc1ccc(CN2CCCC(COc3ccccc3C(=O)N3CCCC3)C2)cc1 (stereo not drawn) |  | 39.8 µM (active) |  |
| O=C(Nc1ccc(-c2nnc3n2CCCC3)cc1)c1ccccn1 | 0.901% |  |  |
| O=C(N[C@@H]1CN(Cc2cccnc2)C[C@H]1CO)c1cccnc1 | -8.4% |  |  |
| CCCOCCCNC(=O)c1c(C)noc1-c1ccccc1Cl | -16.3% |  |  |
| COCCn1ccc2cc(C(=O)Nc3ccc4c(c3)C(=O)N3CCC[C@H]3C(=O)N4)ccc21 |  |  | inactive |
| COCC(=O)N1C[C@@H](COc2cccnc2)[C@H](c2ccccn2)C1 | -1.3% |  |  |
| COc1ccc(-c2cccc(C(=O)N3CCN(C(=O)c4ccc(F)cc4)CC3)c2)nn1 | -5.12% |  |  |
| Cc1ccc(C(=O)N2CCC(c3n[nH]c(=O)n3-c3ccccc3)CC2)cc1F |  |  | inactive |
| COC(=O)c1n[nH]c2c1CN(C(=O)[C@H]1CCC[C@@H](O)C1)CC2 |  |  | inactive |
| O=C(N1CCCC(Cc2nc(C3CCOCC3)no2)C1)C1(c2ccccc2)CC1 (stereo not drawn) |  |  | inactive |
| CC1=C[C@@H](CN(CC2CC2)CC2CC2)[C@H](C(C)C)C[C@H]1Cc1nc2c(C)cccc2[nH]1 |  | 89.1 µM (active) |  |
| CCc1nc2c(=O)n(CC(=O)NCc3cc(C)ccc3C)nc(C)c2s1 | -19.2% |  |  |
| COCc1nc(C2CCN(C(=O)c3ccn[nH]3)C2)no1 (stereo not drawn) | -5.05% |  |  |
| COc1ccccc1CN1CCc2nc(C(C)C)nc(-c3ccc(O)cc3)c2C1 | -27.8% |  |  |
| CC(C)C(=O)N1CCC(OC2CCN(Cc3ccccc3)CC2)CC1 | -18.1% |  |  |
| Cc1oc(-c2cccc(Cl)c2)nc1CN1CCCC(C(N)=O)C1 (stereo not drawn) | -17.1% |  |  |
| COc1ccc(CNC(=O)N2CC3CN(C)CC(C2)O3)cc1 | -1.63% |  |  |
| O=C(c1ccc2nnc(C3CC3)n2c1)N1CCOCC1 | 0.449% [at 172 µM] |  |  |
| Cc1ncc(C(=O)N2CCCC(c3cc(N4CCOCC4)nc(C)n3)C2)cn1 (stereo not drawn) | -4.68% |  |  |

| SMILES | activity change, negative = cytotoxicity | Potency | outcome |
| --- | --- | --- | --- |
| NC(=O)c1cccnc1OC1CCNCC1 | 5.73% |  |  |
| COc1ccc(CNC(=O)[C@H]2O[C@H](CCN3CCN(C)CC3)CC[C@@H]2O)cc1 | -12% [at 172 µM] |  |  |
| CNC(=O)c1cc[nH]c1C1CCCN(C(=O)c2noc(C)c2Cn2cccn2)C1 (stereo not drawn) | -12.4% |  |  |
| COCCn1c(C)nnc1-c1cc(-c2cccc(F)c2)ccn1 | -14.4% [at 172 µM] |  |  |
| Cc1ccc(S(=O)(=O)N2CC[C@H](c3nnc(-c4ccccc4)o3)C2)cc1 | -21.2% [at 172 µM] |  |  |
| CC(C)c1ccc(S(=O)(=O)N(C)CC2CCOC2)cc1 (stereo not drawn) | -18% |  |  |
| O=C(Cn1nc2n(c1=O)CCCCC2)N1CCc2ccccc21 |  |  | inactive |
| O=C(NCc1nnc2n1C(C(=O)NCCc1ccc(Cl)cc1)CC2)c1ccc(Cl)cc1Cl (stereo not drawn) |  |  | inactive |
| COc1cc(SC)ccc1C(=O)N[C@@H]1C=C(C(=O)N[C@H](Cc2ccccc2)C(N)=O)C[C@@H](O)[C@@H]1O | -6.4% |  |  |
| O=C(Nc1ccc(Cl)cc1)N[C@H]1CO[C@H]2[C@@H]1OC[C@H]2O |  |  | inactive [at 172 µM] |
| CCCN1C(=O)NC(CC(=O)N2CCC(O)(c3ccc(C)cn3)CC2)C1=O (stereo not drawn) | -16.1% |  |  |
| O=C(c1ccc2c(c1)N(C(=O)c1ccccc1)CC2)N1CCN(c2ccc(Cl)cc2)CC1 |  | 31.6 µM (active) |  |
| COc1cccc(-c2ccc(CN3CCCC3C(=O)NC3CCCCC3)cc2)c1 (stereo not drawn) |  | 44.7 µM (active) |  |
| O=C(NC1CCNC1)C1CCN(c2nc(-c3ccccc3)nc3c2CCC3)CC1 (stereo not drawn) |  | 35.5 µM (active) |  |
| CN1CCN(C(=O)c2ccc3c(c2)OCCO3)CC1=O | 3.69% |  |  |
| Cc1nc(N2CCC(NC(=O)c3cnccn3)CC2)cc(C(F)(F)F)n1 | 0.535% |  |  |
| Cc1ccc(C(=O)N2CCC(C(=O)N3CCC(N4CCOCC4=O)CC3)CC2)cc1 |  |  | inactive |
| O=C(O)CCC(=O)N1CCOC2(CCN(C(=O)c3ccccc3)CC2)C1 | -11% |  |  |
| CN(C)CCNC(=O)C(C)(C)Oc1nn(Cc2cccc(Cl)c2)c2ccccc12 |  | 31.6 µM (active) |  |
| CC(=O)N1CCC(Oc2ccc(Cl)cc2C(=O)N2CCN(CC3CC3)CC2)CC1 | -0.051% |  |  |

| SMILES | activity change, negative = cytotoxicity | Potency | outcome |
| --- | --- | --- | --- |
| O=C(C1CC1)N1CCC2(CC1)C(=O)NCN2Cc1ccc(Cl)cc1 | -22.5% |  |  |
| COCCNC(=O)c1cnc2n[nH]c(-c3ccccc3OC)c2n1 | -20.1% [at 172 µM] |  |  |
| CCCCc1ccc(NC(=O)Cn2ccn3nc(-c4ccc(F)cc4)c(CO)c3c2=O)cc1 | -0.406% |  |  |
| O=C1CCN(Cc2ccc(C(F)(F)F)cc2)CCCOCCN1 | -16.5% |  |  |
| CCOc1ccc2c(n1)CCN(C(=O)C(C)C)C2 | -20.1% |  |  |
| CC(C)c1ccc(N2C(=O)N[C@@H]3CCN(C(=O)c4ccc(C(C)(C)C)cc4)[C@@H]3C2=O)cc1 |  | 79.4 µM (active) |  |
| C=CCNC(=O)C(NC(=O)c1cccc(OC)c1)C1CCN(C(=O)c2ccccc2F)CC1 (stereo not drawn) |  |  | inactive |
| C[S+](=O)([O-])N1CC2(Cc3ccccc31)CN(C(=O)C1CC1)C2 |  |  | inactive [at 172 µM] |
| COCc1ccc2c(c1)c(OC(C)(C)C(=O)NC1CCC(O)CC1)nn2Cc1cccnc1 (stereo not drawn) | -3.5% |  |  |
| Cc1cc(C)n(C2CN(c3cc(C4CC(O)C4)nc(C)n3)C2)n1 (stereo not drawn) | 3.05% |  |  |
| O=C(NC1CCCN(c2cc(-c3ccc(F)cc3)[nH]n2)C1)c1ccc(Br)cc1 (stereo not drawn) |  | 39.8 µM (active) |  |
| O=C(Nc1cccc(Cl)c1)[C@@H]1C[C@H](c2ccc(F)cc2)N([S+](=O)([O-])C2CC2)C1 |  | 79.4 µM (active) |  |
| Cn1cc(CN2CCOC[C@H]2c2ncc(-c3cccc(F)c3)[nH]2)c2ccccc21 |  | 35.5 µM (active) |  |
| COc1ccc(OC)c(NC(=O)c2cc3n(n2)CC(c2ccc(Cl)cc2)OC3)c1 (stereo not drawn) | 3.27% |  |  |
| CC(Cn1cncn1)Nc1nc(-c2ccncc2)nc2c1cnn2C (stereo not drawn) | 0.89% |  |  |
| O=C1Nc2ccccc2CC12CCN(CC1CC1)C2 (stereo not drawn) | -20.7% [at 172 µM] |  |  |
| COc1cccc([S+](=O)([O-])N2CCCC3(CC(c4cccc(C(F)(F)F)c4)=NO3)C2)c1 (stereo not drawn) | -20.1% |  |  |
| O=C(c1ccc2cc[nH]c2c1)N1CCCN(c2cc(-c3ccc(Cl)cc3)[nH]n2)CC1 |  | 39.8 µM (active) |  |
